Source: PubChem (National Center for Advancing Translational Sciences (NCATS))
TDP1 cell CPT – DT40-hTDP1 cell growth loss with CPT | chicken DT40 Tdp1-/-;hTDP1 cells + 20 nM CPT, ATP luminescence, 48 h | Potency, µM (doses to about 46.2 µM), for inactives: top-dose activity change, negative = growth inhibition, usual class: inhibitors | actives 12% (n = 420,000) | AID 686979; further: potency means the concentration at half of the fitted maximal effect; on the % scale 0 is the no-effect control and ±100 the full control effect; nearly all actives have a fitted effect of over 55% in size
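Cell growth measured by CellTiter-Glo luminescence after a minimum 48 h, 37 C compound exposure with 20 nM CPT in Tdp1-knockout DT40 cells stably expressing hTDP1, seeded 400/well; qHTS titration format.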
TDP1 block – inhibitors of human tyrosyl-DNA phosphodiesterase TDP1 | Q9NUW8 | recombinant TDP1, AlphaScreen DNA substrate cleavage | Potency, µM (series often up to 130 µM), inactives show at the top dose activity change, negative = inhibition, hits mostly inhibitors | actives 0.28% (n = 350,000); further: potency means the concentration at half of the fitted maximal effect; on the % scale 0 is the no-effect control and ±100 the full control effect; nearly all actives have a fitted effect of over 40% in size
Target sequence (Q9NUW8 whole entry, looked up): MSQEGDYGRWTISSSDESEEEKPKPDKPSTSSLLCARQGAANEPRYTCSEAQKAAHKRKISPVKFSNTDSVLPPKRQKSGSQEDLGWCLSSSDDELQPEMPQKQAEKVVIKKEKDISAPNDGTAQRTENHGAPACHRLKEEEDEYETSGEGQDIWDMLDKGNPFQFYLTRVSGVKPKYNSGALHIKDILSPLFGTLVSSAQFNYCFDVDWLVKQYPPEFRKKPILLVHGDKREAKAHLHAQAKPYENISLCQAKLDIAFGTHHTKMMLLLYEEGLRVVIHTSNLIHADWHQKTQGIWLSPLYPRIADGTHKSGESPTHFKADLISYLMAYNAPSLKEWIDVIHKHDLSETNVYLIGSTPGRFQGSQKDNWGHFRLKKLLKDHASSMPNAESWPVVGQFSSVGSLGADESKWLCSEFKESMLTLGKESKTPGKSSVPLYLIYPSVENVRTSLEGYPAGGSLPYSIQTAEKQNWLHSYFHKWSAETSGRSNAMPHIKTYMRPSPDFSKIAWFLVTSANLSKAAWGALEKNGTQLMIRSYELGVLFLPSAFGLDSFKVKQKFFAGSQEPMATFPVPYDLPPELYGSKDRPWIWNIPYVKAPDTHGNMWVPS
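AlphaScreen read-out: signal falls as enzyme removes the 3' tyrosine-FITC from a 5'-biotinylated DNA oligo (15 nM, 5 min, RT). Enzyme was E. coli-made recombinant Tdp1 at 1 nM, exposed to compound for 15 min beforehand; beads 10 ug/ml, 10 min.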
DT40 TDP1 no CPT – qHTS for Inhibitors of human tyrosyl-DNA phosphodiesterase 1 (TDP1): qHTS in cells in absence of CPT | DT40 Tdp1-/- hTDP1 cells, no CPT, ATP luminescence, 48 h | Potency, µM (titrated, usually from 46.2 µM), without a hit: top-dose activity change, negative = growth inhibition, usual class: inhibitors | actives 15% (n = 420,000) | AID 686978, 2013; further: potency means the concentration at half of the fitted maximal effect; on the % scale 0 is the no-effect control and ±100 the full control effect; nearly all actives have a fitted effect of over 55% in size
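Seeded 400 DT40-hTDP1 cells/well (vehicle DMSO, no 20 nM CPT); pinned compounds; ≥48 hr at 37 °C; CellTiter-Glo luminescence as viability measure.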
TGFb SMAD3 inh – TGF-b pathway inhibition | Potency, µM (doses to about 46.1 µM), inactives show at the top dose activity, negative = inhibition, most hits filed as inhibitors | HepG2 CAGA-GFP TGF-b/SMAD3 reporter, GFP fluorescence, 18 h; TGF-beta stimulated, 500 pg/mL final | actives 1.2% (n = 410,000); further: potency means the concentration at half of the fitted maximal effect; on the % scale 0 is the no-effect control and ±100 the full control effect; nearly all actives have a fitted effect of over 65% in size
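HEPG2 CAGA-GFP cells (1000/well, DMEM with 1% FBS) were pre-incubated 2 h at 37 degrees C, given compound by pin tool, then stimulated with TGF-beta at 500 pg/mL final for 18 h before per-cell GFP fluorescence imaging.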
IL1B secr inh – blocks inflammasome-driven IL-1 beta release; activity change, % at 57.5 µM; THP-1 LPS/ATP IL-1B secretion, AlphaLISA, 16 h; hits give low values; actives 4.7% (n = 360,000); AID 743279; in the data active means activity change below about -50%; inconclusive means mostly about -30% to -49%; further: on the % scale 0 is the no-effect control and ±100 the full control effect
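THP-1 cells pretreated 1 hr with compounds (up to 57.5 uM final), then stimulated with LPS (250 ng/mL final) plus ATP (1.25 mM final); secreted IL-1B measured by AlphaLISA after 16 hr, decreased signal indicating inhibition.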
HepG2 tox – kills HepG2 cells in TGF-b inhibitor counter-screen; AID 588856; actives 0.76% (n = 410,000); HepG2 CAGA-GFP viability, ATP luminescence, 18 h; Potency, µM (doses to about 46.1 µM), for the others: top-dose activity change, negative = cytotoxicity, actives largely listed as cytotoxic; further: potency means the concentration at half of the fitted maximal effect
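CellTiter-Glo luminescence gave cytotoxicity after 18 hours at 37 degrees C. The cells were HepG2 CAGA-GFP in 1% FBS DMEM, stimulated with 500 pg/mL TGF-beta after compound addition. %Activity was normalised to no-cell wells (complete cell-killing) and DMSO (no toxicity), and curves were fitted and classified.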
Active calls of the source: *; ? = inconclusive; · = no result given; [ ] = remark or other dose. Most compounds without a hit are left out; they make up all but 19% or so of the library. Unless noted, the call rests on the fitted dose curve; in most records, active means well fitted curve in the direction sought with a large enough effect; inconclusive means small, poorly fitted or top-dose-only effect, or another doubt; inactive means no such curve, though single readings can be large; an effect the other way counts as inactive or inconclusive.

SMILES	TDP1 cell CPT	TDP1 block	DT40 TDP1 no CPT	TGFb SMAD3 inh	IL1B secr inh	HepG2 tox
O=C(Nc1ccc(Cl)cc1C(=O)NCc1cccnc1)c1ccc(Cl)cc1Cl	?	-1%	18µM*	-5%	0	-13%
c1ccc(N2CCN(c3nc(-c4ccccn4)nc4ccccc34)CC2)cc1	4.1µM*	11%	4.6µM*	?	-21	-11%
COc1ccc(NC(=O)c2cc3ccccc3cc2OC)cc1OC	?	·	18µM*	-4%	-20	-13%
O=C(O)CCSc1nc2ccccc2n1CCOc1ccccc1	-17%	2%	1%	-3%	18	-2%
c1nc(NCCN2CCOCC2)c2cc(-c3ccoc3)ccc2n1	?	·	-15%	·	·	·
COc1ccc(-c2onc(C)c2C)cc1S(=O)(=O)NCc1ccc(Br)cc1	10µM*	3%	13µM*	0%	·	-25%
O=C(CCC1N=C2c3ccccc3N=C(SCc3ccccc3Cl)N2C1=O)N1CCN(c2ccccc2)CC1 (centres undefined)	?	8%	21µM*	-20%	·	-18%
CCOc1cc2nc(-c3ccc(OC)c(OC)c3)nc(N3CC(C)OC(C)C3)c2cc1OC (centres undefined)	·	5%	·	·	·	·
CCCCCCCCCCCCCCCCOCC(CO)OC (centres undefined)	2%[4.12 µM]	6%	-7%[4.12 µM]	·	·	·
Cc1noc(C)c1S(=O)(=O)N(CC(=O)NCCc1ccccc1)c1ccc(C(C)C)cc1	-26%	4%	?	-15%	17	-6%
CC(C)CNC(=O)C(=O)Nc1cc2c3c(c1)C(C)C(=O)N3CCC2 (centres undefined)	11%	3%	2%	20%	16	-7%
Cn1cccc1/C=C1\SC(=Nc2ccc(O)cc2)NC1=O	0.041µM*	5%	0.023µM*	?	132	-33%
COc1cc(OC)cc(C(=O)NCCNc2nc3cc(C)cc(C)c3cc2C#N)c1	?	·	23µM*	?	-6	-26%
O=C(Nc1ccc(CN2CCOCC2)cc1)c1cc2ccccc2o1	?	0%	?	-1%	-11	-6%
COc1ccc2[nH]cc(CCNc3cc(-c4ccc5c(c4)OCO5)ncn3)c2c1	?	·	21µM*	·	·	·
Cc1ccc(-n2ncc3c(=O)n(CC(=O)N4CCN(c5ccccc5)CC4)cnc32)cc1C	-28%	2%	?	-3%	-13	9%
O=C(CSc1nc(-c2cccs2)nc2cc(=O)[nH]n12)Nc1ccccc1Cl	-25%	3%	?	-28%	·	-2%
Cc1cc(C)c2cc(C=O)c(Cl)nc2c1	1.2µM*	5%	1µM*	2%	36	5%
Cc1cc(C)cc(CC(=O)N2CCC2(C)C(=O)NS(=O)(=O)c2cccc(F)c2)c1 (centres undefined)	-7%	·	-13%	-2%	6	-65%
O=C(Nc1ccccc1Cl)N1CCCN(c2nc(-c3ccccc3)ns2)CC1	?	3%	?	?	-20	-58%
Cc1ccn2cc(CNC(=O)c3cccc(C(F)(F)F)c3)nc2c1	0%	6%	0%	-8%	·	-4%
CC(CCc1ccccc1)NC(=O)C1CCN(S(=O)(=O)c2cnc[nH]2)CC1 (centres undefined)	-1%	3%	-6%	3%	-55*	-3%
CC1CCN(S(=O)(=O)c2cc(C(=O)N3CCN(c4ccccc4F)CC3)n(C)c2)CC1	?	3%	?	?	·	3%
CN(C)c1ccc(-c2nc(N(C)Cc3ccco3)c3ccccc3n2)cc1	29µM*	13%	16µM*	·	·	·
COc1ccc2cnoc(=O)c2c1OC	17%[9.04 µM]	8%	7%[9.04 µM]	·	·	·
SMILES	TDP1 cell CPT	TDP1 block	DT40 TDP1 no CPT	TGFb SMAD3 inh	IL1B secr inh	HepG2 tox
Cc1ccc(CNC(=O)C2CCCN(c3ncnc4onc(-c5ccc(F)cc5)c34)C2)cc1 (centres undefined)	?	-3%	18µM*	-1%	·	9%
COc1ccccc1NS(=O)(=O)c1cccc(N=C2N=C(N)c3ccccc32)c1	-23%	5%	23µM*	?	-66*	-65%
CCOC(=O)c1cc2c(=O)n3ccccc3nc2n(CC2CCCO2)c1=NC(=O)c1cccc(C(F)(F)F)c1 (centres undefined)	-26%	0%	-24%	4%	·	-17%
CC(C)N(C(=O)CSc1nnc(-c2cc3ccccc3cc2O)n1Cc1ccco1)C(C)C	13µM*	3%	21µM*	?	-7	-3%
COc1cccc(NC(=O)CN(C)C(=O)c2ccccc2-c2nc3ccccc3s2)c1	?	3%	23µM*	-6%	-2	-4%
O=C(C1CCCN1S(=O)(=O)c1ccc(Cl)c(Cl)c1)N1CCOCC1 (centres undefined)	-16%	4%	-13%	0%	-23	2%
Cc1cccc(N2CCN(C(=O)CNC(=O)Cc3ccccc3)CC2)c1C	?	0%	?	-19%	-5	-12%
Cc1cccn2c(NC(=O)c3cccs3)c(-c3ccccc3)nc12	4%	3%	-20%	-16%	-6	2%
CCOC(=O)C1CCN(c2nc3ccccc3nc2C(C#N)C(=O)OC(C)COC)CC1 (centres undefined)	21µM*	5%	18µM*	14%	-2	-22%
CCOc1ccccc1N(C(=O)c1ccccc1Cl)C1=NC(C)(C)CS1	-27%	-4%	?	0%	-8	-7%
O=C(NCCCN1CCN(c2ccccc2)CC1)c1ccc2nc(CCc3ccccc3)oc2c1	3.7µM*	8%	4.6µM*	-16%	·	-24%
Cc1occc1-c1nnc(SCC(=O)N2CCOCC2)n1Cc1ccco1	-2%	5%	-8%	-5%	1	5%
CC(C)CC1C(=O)N(Cc2cn(CCC3OCCO3)nn2)CCS(=O)(=O)N1Cc1ccc(-c2ccc(F)nc2)cc1 (centres undefined)	0%	·	-24%	11%	8	2%
NC(=O)c1ccccc1NC(=O)Nc1cccc(Cl)c1	12µM*	2%	?	5%	-1	-6%
COc1ccc2nc(Nc3ccccc3OC)sc2c1	?	3%	21µM*	-4%	-8	-20%
Cc1oc2cc3oc(=O)c(CCC(=O)N(C)CC(=O)O)c(C)c3cc2c1C	14%	·	1%	6%	-5	-5%
